MCL1-BIM inh – disrupts human MCL1 binding to BIM-BH3 peptide; AID 2057; 320,000 tested, 0.68% active; Q07820; GST-MCL1 / FITC-Bim-BH3 fluorescence polarization; inhibition, % at 10.9 µM;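 active means inhibition above the mean inhibition of all tested compounds plus 3 SD, set per campaign, cut at about 40% in these data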;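 further: 0% = DMSO wells and 100% = unlabeled Bim-BH3 peptide control; higher means more loss of mP so more displacement of Bim peptide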
Target sequence (Q07820 whole entry, looked up): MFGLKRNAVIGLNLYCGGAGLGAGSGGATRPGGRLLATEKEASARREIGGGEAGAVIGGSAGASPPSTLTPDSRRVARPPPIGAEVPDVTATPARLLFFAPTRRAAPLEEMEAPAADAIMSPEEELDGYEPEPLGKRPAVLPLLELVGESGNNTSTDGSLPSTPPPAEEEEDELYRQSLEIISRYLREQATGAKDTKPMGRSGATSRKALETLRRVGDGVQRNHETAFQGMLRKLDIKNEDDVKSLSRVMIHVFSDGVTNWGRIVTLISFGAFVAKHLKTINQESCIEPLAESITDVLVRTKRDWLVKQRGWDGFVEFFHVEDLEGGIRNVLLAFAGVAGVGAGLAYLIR
GLD-1 RNA inh – GLD-1-TGE RNA interaction inhibition (C. elegans); purified GLD-1 + fluorescein TGE RNA, fluorescence polarization; inhibition, % at 5.96 µM; 320,000 tested, 0.44% active; AID 2280;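 active means percent inhibition above a per-plate cutoff, the plate mean of test compounds plus 3 SD, cut at about 30% in these data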;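 further: 0% = DMSO wells with GLD-1 and probe and 100% = wells lacking GLD-1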
E coli Lon inh – E. coli protease La inhibition | P0A9M0 | purified E. coli Lon protease, fluorescence polarization | inhibition, % at 7.94 µM | 360,000 tested, 0.42% active; in the data active means inhibition above about 13%, passing the limit was not always enough;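 further: 0% = enzyme with probe and DMSO and 100% = no enzyme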
BCLXL inh – blocks human Bcl-xL binding to Bim BH3 peptide | GST-Bcl-xL / FITC-Bim BH3 peptide fluorescence polarization | inhibition, % at 10.9 µM | 320,000 tested, 0.7% active | AID 2129;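 active means inhibition above the mean of all tested compounds plus 3 SD, cutoff set per campaign, cut at about 30% in these data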;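 further: 0% = DMSO wells and 100% = unlabeled Bim-BH3 peptide competitor; inhibitors lower millipolarization by displacing the labeled peptide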
MEX-5 binding – C. elegans MEX-5 TCR-2 RNA binding activity | MEX-5/FITC-TCR2 RNA binding, fluorescence polarization; hits give low values | AID 1832 | 300,000 tested, 0.38% active | activity score (negative = inhibition of binding), % at 10 µM | Q9XUB2;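 active means inhibition past about -25% in most replicates, and total fluorescence under double the plate's negative control median, limit read from the data; inconclusive means replicates evenly split on the limit, or fluorescence at least double controls; inactive means too little inhibition in most replicates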;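 further: 0% = DMSO and -100% = 5 µM competing unlabeled TCR2 RNA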
* = called active by the depositor; ? = inconclusive; nt = no result given. In the library only some 1.4% were active in any assay of this set; here they are far more common.

SMILES	MCL1-BIM inh	GLD-1 RNA inh	E coli Lon inh	BCLXL inh	MEX-5 binding
CN(C(=O)CSc1nc(-c2ccc(C(C)(C)C)cc2)c(C#N)c(=O)[nH]1)C1CCCCC1	7.2	-5.0	-6.0	3.1	-2.4
COc1ccc(Cl)cc1N1C(=O)CN(Cc2cc(OC)c(OC)c(OC)c2)C1=S	-6.2	-3.0	1.8	-9.4	0.0
Cc1ccc(S(=O)(=O)N/N=C/c2cc(Br)c(C)o2)cc1	11.0	12.5	16.6*	10.5	-0.2
COc1ccc(OC)c(-c2csc(NC(=O)COC(=O)C3(C)CC3(Cl)Cl)n2)c1 (configuration not stated)	-6.9	2.1	-7.7	-5.3	nt
CCCCOc1ccc(Nc2cc(Cl)ccc2C(=O)O)cn1	35.9	16.6	-4.8	36.9*	-6.8
COc1ccc(OCCCn2cc(/C=C3/C(=N)N4C=C(C)SC4=NC3=O)c3ccccc32)cc1	2.5	4.9	2.2	1.4	-6.8
COc1cc(NC(=O)Cn2ncc3c2-c2ccccc2OC3)cc(OC)c1OC	32.6	7.1	-6.4	172.1*	1.7
COc1ccc(CNC(=O)c2cnc3cc(C)ccn3c2=O)cc1	5.2	-20.1	-6.5	3.9	-28.1*
Cc1ccc(/C(O)=C/c2nc3cc(C)ccc3oc2=O)cc1	-16.9	-0.7	2.1	-7.0	-120.2*
COC(=O)C1=C(C)NC(=O)CC1c1ccccc1 (configuration not stated)	8.2	-2.3	-1.4	5.9	0.4
O=C(O)c1ccccc1-c1c2cc(I)c(=O)c(I)c-2oc2c(I)c(O)c(I)cc12	115.3*	49.4*	21.0	109.7*	nt
COc1c(C(=O)Nc2ccc(Br)cn2)ccc2ccccc12	-0.2	5.0	-2.8	56.8*	3.5
COc1cc(OC)c2c(O)c3c(c(-c4c5c(c(O)c6c(OC)cc(OC)cc46)CO[C@@H](C)[C@H]5O)c2c1)[C@H](O)[C@H](C)OC3	56.2*	27.5	-18.9	24.3	?
O=C(OC[C@H]1O[C@@H](OC(=O)c2cc(O)c(O)c(OC(=O)c3cc(O)c(O)c(O)c3)c2)[C@H](OC(=O)c2cc(O)c(O)c(OC(=O)c3cc(O)c(O)c(O)c3)c2)[C@@H](OC(=O)c2cc(O)c(O)c(OC(=O)c3cc(O)c(O)c(O)c3)c2)[C@@H]1OC(=O)c1cc(O)c(O)c(OC(=O)c2cc(O)c(O)c(O)c2)c1)c1cc(O)c(O)c(OC(=O)c2cc(O)c(O)c(O)c2)c1	75.7*	90.3*	nt	54.6*	nt
CC(C)(C)c1ccc(-c2n[nH]c(=S)n2-c2ccccc2)cc1	-7.3	5.0	-1.8	-9.2	-0.6
CCN(CC)c1nc(C)c2c(c1C#N)CC(C)(C)OC2	3.7	-1.7	0.3	7.9	0.6
C#CCOCCOCCOCCNc1nc(N2CCN(C(=O)CCCCCCCCCCNC(=O)Cn3cc(CCCCCN)nn3)CC2)nc(N2CCN(C(=O)CCCCCCCCCCNC(=O)[C@@H](CCSC)n3cc(CCO)nn3)CC2)n1	-2.9	-1.8	6.0	-2.1	nt
CCOC(=O)c1cc2c(ccn2C)n1CC(=O)N1CCCC(C)C1 (configuration not stated)	10.8	4.2	3.2	10.9	0.7
CC(=O)c1c(C)oc2c1C(=O)c1ccccc1C2=O	-4.5	11.3	-3.9	3.0	-0.8
CCOC(=O)/C(C#N)=C\C1=C(N2CCCC2)CC(C)(CC)OC1 (configuration not stated)	13.6	6.5	-4.8	13.0	-1.0
Cc1ccc(NC2C(=O)NC(=O)NC2=O)cc1	nt	nt	-3.3	nt	nt
CCCOC(=O)Nc1cc(OC)ccc1[N+](=O)[O-]	2.0	7.9	-2.1	11.7	-0.1
Oc1c(Cl)cc(Cl)cc1Sc1cc(Cl)cc(Cl)c1O	53.5*	-2.0	nt	19.5	-4.4
CCN1C=C(Cc2ccccc2C)C2=C(C1)C(c1ccccc1C)C(C#N)=C(N)O2 (configuration not stated)	11.6	24.7	-16.3	11.2	4.7
O=C(NNC(=O)c1cc(-c2ccco2)nc2ccccc12)c1ccccc1	39.1	28.4	-8.2	35.2*	2.0
SMILES	MCL1-BIM inh	GLD-1 RNA inh	E coli Lon inh	BCLXL inh	MEX-5 binding
CCc1nc2ccc(C(=O)NCc3ccc4c(c3)OCO4)cn2c1N(C)Cc1ccc(OC)cc1	nt	nt	-7.2	nt	nt
CCOc1c(C=C(C#N)C#N)c2ccccc2n1CC	16.1	-4.0	-3.9	2.6	-38.7*
O=C(COC(=O)/C=C/c1cccc(Cl)c1)Nc1c(F)cccc1F	nt	3.1	-7.3	nt	nt
CN(C)CCCn1c(=O)n(CCc2ccccc2)c(=O)c2c3c(sc21)CCCCC3	37.8	21.4	-4.2	56.1*	0.2
CCCNC(=O)C1(C)CCN(Cc2cc(C(F)(F)F)ccc2Cl)C1 (configuration not stated)	nt	nt	-11.8	nt	nt
CC(=O)c1c(N2CCOCC2)nc2ccc(Br)cc2c1-c1ccccc1	2.0	-0.6	8.5	4.6	-1.2
Cc1ccc(CNC(=O)c2ccc(Br)o2)cc1	3.6	-3.5	-1.2	0.7	0.3
C=CCn1c(O)c(CN2CCOCC2)c(C)c(C#N)c1=O	35.3	28.2	-3.5	39.5*	-5.4

Screening data from PubChem BioAssay.
